High-throughput results deposited in PubChem BioAssay by National Center for Advancing Translational Sciences (NCATS).
Rows were chosen to be rich in hits. Some 19% of all compounds tested hit in one or more screens of this group.
HT1080 IDH1KD tx: HT-1080 IDH1 knockdown cell toxicity (counter line) | HT-1080 IDH1 knockdown viability, ATP luminescence, 48 h | Potency, µM (doses to about 46.1 µM), for inactives: top-dose activity, negative = toxicity, usual class: cytotoxic | 360,000 compounds, 2% hits | AID 686971;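 note: potency is the fitted concentration of half-maximal effect; 0% = DMSO wells and -100% = cell-free medium wells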
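Cytotoxicity counter-line: IDH1KD HT-1080, 48 h, CellTiter-Glo. Curves classed by r2, magnitude and activity.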
DT40 TDP1 CPT: DT40-hTDP1 cell growth loss with CPT | 420,000 compounds, 12% hits | chicken DT40 Tdp1-/-;hTDP1 cells + 20 nM CPT, ATP luminescence, 48 h | Potency, µM (highest dose often 46.2 µM), for inactives: at the top dose activity change, negative = growth inhibition, actives largely listed as inhibitors; note: potency is the fitted concentration of half-maximal effect; nearly all actives have a fitted effect of over 55% in size
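Cell growth measured by CellTiter-Glo luminescence after a minimum 48 h, 37 C compound exposure with 20 nM CPT in Tdp1-knockout DT40 cells stably expressing hTDP1, seeded 400/well; qHTS titration format.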
TDP1 cell noCPT: qHTS for Inhibitors of human tyrosyl-DNA phosphodiesterase 1 (TDP1): qHTS in cells in absence of CPT | Potency, µM (highest dose often 46.2 µM), inactives show at the highest dose activity change, negative = growth inhibition, most hits filed as inhibitors | 420,000 compounds, 15% hits | DT40 Tdp1-/- hTDP1 cells, no CPT, ATP luminescence, 48 h | AID 686978, 2013; note: potency is the fitted concentration of half-maximal effect; nearly all actives have a fitted effect of over 55% in size
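Readout: luminescence from CellTiter-Glo after 30 min in the dark at RT. Cells: DT40 Tdp1-/- with stable hTDP1, 400/well. Exposure: compounds alone, ≥48 hr, 37 °C.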
HT1080-NT tox: kills 2HG-producing HT-1080-NT fibrosarcoma cells | HT-1080-NT fibrosarcoma viability, CellTiter-Glo ATP luminescence, 48 h | Potency, µM (series often up to 46.1 µM), without a hit: top-dose activity, negative = less viability, hits mostly cytotoxic | 360,000 compounds, 1.6% hits | AID 686970;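 note: NT is the 2HG producing partner of a matched IDH1 knockdown line; potency is the fitted concentration of half-maximal effect; 0% = DMSO-treated cells and -100% = media-only wells without cells; nearly all actives have a fitted effect of over 55% in size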
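Fibrosarcoma NT cells, 750 per well in 5% FBS RPMI, were exposed to compound for 48 hours. Viability: CellTiter-Glo luminescence.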
IL1B secr inh: inflammasome signaling inhibition, IL-1 beta readout | THP-1 LPS/ATP IL-1B secretion, AlphaLISA, 16 h; hits give low values | 360,000 compounds, 4.7% hits | AID 743279 | activity change, % at 57.5 µM; in the data active = activity change below about -50%; inconclusive = mostly about -30% to -49%
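Secreted IL-1B measured by AlphaLISA bead assay after 16 h compound exposure of THP-1 cells; compounds (final up to 57.5 uM) added 1 h before LPS (250 ng/mL) and ATP (1.25 mM) stimulation; lower signal means less secretion.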
Active calls of the source: *; i = inactive; u = inconclusive; x = no result shown; ! = not confirmed by another sample. Unless noted, calls come from the whole dose curve; as a rule, active = well fitted curve in the direction sought with a large enough effect; inconclusive = small, poorly fitted or top-dose-only effect, or another doubt; inactive = no such curve, though single readings can be large; an effect the other way counts as inactive or inconclusive. Unless noted, % is set by controls: 0 for no effect and ±100 for the full control effect.

SMILES	HT1080 IDH1KD tx	DT40 TDP1 CPT	TDP1 cell noCPT	HT1080-NT tox	IL1B secr inh
CC(=O)c1cccc(-c2ccnc3c2CC(C(=O)Nc2cccc(Oc4ccccc4)c2)O3)c1 (centres undefined)	-4%	u	u	-20%	-19
Cc1nn(C)cc1/C=N\NC(=O)c1ccc2c(c1)c(C)c(C)n2Cc1ccccc1	-2%	-7%	-7%	-11%	-8
Cc1cc(C)c(OCCN(C)Cc2ccccc2)c(Br)c1	-27%	u	u	-24%	9
COc1ccc(N2C(=NC(=O)C(C)Oc3ccccc3)SC3CS(=O)(=O)CC32)cc1 (centres undefined)	1%	-2%	22%	-2%	-19
C/C=C(/C)C(=O)O[C@@H]1c2c(ccc3ccc(=O)oc23)O[C@@H]1C(C)(C)OC(=O)/C(C)=C\C	u	u	16µM*	u	-11
O=C(NNc1c2ccccc2nc2ccccc12)c1ccc(Cl)cc1	11%	u	12µM*	6%	-9
CNCCC=C1c2ccccc2C=Cc2ccccc21	15µM*	16µM*	13µM*	21µM*	-51*
Cc1ccc(-n2c(-c3ccc(Cl)cc3)c[n+]3c2CCC3)cc1	u	3.3µM*	3.3µM*	u	0
Cc1ccnc(SCC(=O)c2ccc(Br)cc2)c1C#N	-19%	u	21µM*	-12%	-11
O=C(NCc1ccccc1Cl)c1nnc(CS(=O)(=O)c2ccccc2)o1	9%	2%	-23%	-8%	-5
O=C(Nc1ccccc1)Nc1ccc(Br)cc1F	-1%	15µM*	21µM*	7%	u
O=C(Nc1ccc(N2CCOCC2)cc1)c1csc([C@H]2C[C@H](O)[C@@H](CO)O2)n1	8%	-25%	-13%	17%	-10
O=S(=O)(Cc1ccccc1)Nc1cccc(F)c1	10%	23%	u	3%	-3
CCN(CC)C(=O)[C@H]1CC(CC(=O)NCCCN(C)C)C(=O)N2CCc3c([nH]c4ccc(OC)cc34)[C@]12C (some centres undefined)	1%	-4%	8%	-2%	15
Cc1nc(-c2ccc(S(=O)(=O)N3CCN(Cc4ccccc4)CC3)s2)cs1	-14%	u	9.2µM*	u	-20
O=C(Nc1cccc(Cl)c1)N1CCN2C(=O)c3ccccc3C12c1ccccc1 (centres undefined)	u	u	18µM*	u	-58*
CCOC(=O)Cn1cnc2c(nnn2-c2ccc(F)cc2)c1=O	-2%	1%	11%	9%	-14
Nc1nsc2ccccc12	2.5µM*	3.3µM*	2.2µM*	2.5µM*	-99*
COC(=O)[C@]1(Cc2ccccc2)N[C@H](CN(C)C(=O)Nc2ccccc2)[C@@H]2C(=O)N(Cc3ccccc3)C(=O)[C@@H]21	-9%	u	u	-18%	-4
CCn1nc([N+](=O)[O-])c(C(C#N)c2nc3ccccc3n2C)c(Cl)c1=O (centres undefined)	u	u	u	u	-94*
CC1(C(=O)NCc2cccnc2)CCC(=O)N1Cc1cccs1 (centres undefined)	7%	14%	26%	0%	2
Cc1sc2ncnc(Sc3nnnn3-c3ccccc3)c2c1C	7.1µM*	5.8µM*	7.1µM*	10µM*	-101*
CCc1cccc(NC(=O)CCc2c(C)nn(-c3ccc(N4CCCCC4)nn3)c2C)c1	-9%	-25%	u	-7%	0
O=C1CC(c2cccc(O)c2)Oc2ccccc21 (centres undefined)	-5%	u	u	1%	-83*
O=C(NCc1ccccc1Cl)c1cc(C(=O)C2CC2)c[nH]1	-9%	u	-23%	6%	10
SMILES	HT1080 IDH1KD tx	DT40 TDP1 CPT	TDP1 cell noCPT	HT1080-NT tox	IL1B secr inh
COC(=O)N1CCC2(CCCN(c3ccccn3)C2)CC1	x	-10%	-16%	x	x
CS(=O)(=O)c1ccc(C(=O)OCC(=O)NC(=O)NC2CCCCC2)cc1[N+](=O)[O-]	x	2.8µM*	4.5µM*	x	x
CSc1nc(NCCOC(C)=O)c(C#N)c(-c2ccc(C(C)(C)C)cc2)n1	x	u	16µM*	x	x
COc1ccc(OC)c(/C=C/C(=O)OCC(=O)NCc2cccs2)c1	1%	-10%	-4%	7%	18
COc1ccc(/C=C2\CCC/C(=C\c3ccc(OC)c(OC)c3OC)C2=O)c(OC)c1OC	2%	u	16µM*	1%	0
O=C(CSc1ncnc2c1cnn2-c1ccc(F)cc1)NC1CCCC1	22%	18µM*	21µM*	14%	i
CCCn1c(=O)c(C(=O)N/N=C/c2ccccc2F)c(O)c2ccccc21	16%	17%	20%	30%	0
Cc1cc(S(=O)(=O)N2CCOCC2)ccc1OCC(=O)N1CCCC1	2%	1%	-2%	3%	7
COc1ccc(NC(=O)C(C/C=C(/C)Cl)C(C)=O)cc1 (centres undefined)	u	u	u	6%	1
O=[N+]([O-])c1cccc(-c2csc(N/N=C/c3cccc(O)c3)n2)c1	18µM*	u	21µM*	u	-168*
FC(F)(F)C(F)(F)c1nc2nc(Cl)c(Cl)nc2[nH]1	u	u	u	-16%	52
CCOC(=O)Cc1csc(NC(=O)Nc2ccc(C)cc2)n1	-10%	-26%	u	7.3µM*	u
CC1(C(=O)NCc2ccccc2)CN(S(C)(=O)=O)CC(=O)N1Cc1cccs1 (centres undefined)	-2%	-12%	4%	15%	-16
Cc1ccc(NC(=O)C2CCN(S(=O)(=O)c3cc([N+](=O)[O-])ccc3Cl)CC2)nc1	u	16µM*	15µM*	u	-9
COc1ccc(CCNC(=O)c2ccc(CS(=O)(=O)c3ccc(C)cc3)o2)cc1OC	-9%	u	15µM*!	4%	3
COC(=O)CCCOc1ccc(Cl)cc1Cl	x	14%	4%	x	x
CC(C)(C)c1ccc(S(=O)(=O)N2CCC(N3CCCCC3)CC2)cc1	1%	-18%	u	-3%	-10
NC(=O)C(C(=O)/C=C/c1ccc(Cl)cc1)=C1SCCS1	u	3.3µM*	8.2µM*	-7%	-99*
CCN(CC)C(=O)C1=C(C)N(Cc2ccc(OC)cc2)C(=O)C(CC(=O)NC2CCCCC2)C1 (centres undefined)	4%	2%	-8%	1%	-10
Cc1oc(-c2cc(F)cc(F)c2)nc1CN1CCN(C(=O)c2ccco2)CC1	6%	u	u	0%	-14
Cc1ccc(CCNC(=O)CCSCc2ccccc2Cl)cc1	x	-20%	-21%	x	x
O=C1S/C(=C\C=C\c2ccco2)C(=O)N1c1ccccc1	u	u	23µM*	u	-78*
CCOC(=O)N/N=C/c1ccc(OCCSc2ccc(Cl)cc2)c(OC)c1	3%	15µM*	26µM*	-16%	0
CCOc1cc(CNCCO)cc(Br)c1OCc1ccc(Cl)cc1	u	26µM*	u	u	-16
